Source: PubChem (National Center for Advancing Translational Sciences (NCATS))
Hits are enriched below; roughly 2.1% of the tested compounds scored in any of these assays.
Abeta rescue = restores growth of yeast expressing A-beta42 peptide. Potency, µM (titrated, usually from 46.1 µM), usual class: activators. yeast expressing A-beta42, growth rescue, OD600, 48 h; response scale: 0% DMSO, 100% iron-clioquinol control. actives 0.063% (n = 410,000). AID 1347071; note: nearly all actives have a fitted effect of over 55% in size
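Growth rescue measured by 600 nm absorbance after 48 h yeast culture at 30 C with compound. Values normalized between DMSO and an equimolar ferric chloride plus clioquinol control.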
FUS yeast rescue = FUS proteinopathy suppression in yeast | S. cerevisiae FUS-expressing, growth rescue, OD600, 24 h | actives 0.24% (n = 390,000) | Potency, µM (doses to about 76.6 µM), most hits filed as activators | AID 1347120;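 note: plate controls were DMSO vehicle for no effect and reference control for full effect; nearly all actives have a fitted effect of over 55% in size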
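Cultures pregrown in 2.5% raffinose medium are shifted to minimal medium containing 2% galactose to express toxic FUS. Compounds are tested at several concentrations. After 24hr at 30C, growth is quantified at 600 nm absorbance.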
aSyn yeast inh = inhibitors of alpha-synuclein toxicity in yeast | Yeast expressing alpha-synuclein, growth rescue, BacTiter-Glo, 24 h | Potency, µM (highest dose often 46.1 µM), inactives show at the top dose growth rescue (activation), most hits filed as activators | actives 0.14% (n = 370,000) | AID 652106; note: % of control where 0% means no effect; nearly all actives have a fitted effect of over 65% in size
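Galactose-induced alpha-syn yeast (OD600=0.02, raffinose-pregrown) + pinned cpd, 24 hr, 30 deg C; growth by BacTiter-Glo luminescence. Growth restoration scores as activation.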
TDP43 rescue = rescues yeast growth from TDP-43 toxicity; TDP-43 expressing yeast growth rescue, BacTiter-Glo, 24 h; Potency, µM (highest dose often 46.1 µM), inactives show at the top dose growth rescue (activation), most hits filed as activators; actives 1.8% (n = 410,000); note: % of control where 0% means no effect; nearly all actives have a fitted effect of over 50% in size
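In this qHTS, compounds that restore growth of yeast expressing TDP-43 appear as activators. Cells (OD600=0.02, galactose medium, raffinose-pregrown) are incubated with compound 24 hr at 30 deg C and growth is quantified by BacTiter-Glo.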
Active calls of the source: *; i = inactive; ? = inconclusive; . = not tested or not shown; [ ] = dose if it differs, or a comment. Calls come from the whole dose curve; as a rule, active = well fitted curve in the direction sought with a large enough effect; inconclusive = small, poorly fitted or top-dose-only effect, or another doubt; inactive = no such curve, though single readings can be large; an effect the other way counts as inactive or inconclusive. Potency is the fitted concentration of half-maximal effect.

SMILES	Abeta rescue	FUS yeast rescue	aSyn yeast inh	TDP43 rescue
COc1ccc(/C=C2\SC(=O)NC2=S)cc1OC	i	i	-15.9%	8.91µM*
Cc1ccc(-c2c(C(=O)NCCc3ccc(Cl)cc3)oc(=O)c3ccccc23)cc1	i	15.8µM*	.	-8.8%
COc1ccc(-c2cccc(NC(=O)COc3ccc(Cl)cc3)c2)nn1	i	i	-11.0%	11.2µM*
CCNS(=O)(=O)c1ccc(Br)c(OC)c1	i	i	6.7%	-7.4%
Cc1ccc(-c2ccc(CN3C(CC(C)C)C(=O)N(Cc4cn(CCC5OCCO5)nn4)CCS3(=O)=O)cc2)cc1 (stereo not given)	i	?	17.8%	35.5µM*
CCOc1ccc(C(=O)NCCc2sc(-c3ccc(C)cc3)nc2C)cc1	i	i	.	?
CCOC(=O)C1CCN(S(=O)(=O)c2ccc(Br)c(OCC)c2)CC1	i	5.62µM*	6.5%	-5.1%
COC(=O)[C@]12C[C@H](CC(=O)N3CCCC3)C(=O)N(Cc3ccco3)C1=C[C@H](C(C)C)O[C@@H]2C1CC1	.	i	.	.
O=C(NC1CCCCN(Cc2cccc(Cl)c2)C1=O)c1cccc(F)c1 (stereo not given)	.	i	.	.
CC(=O)O[C@H]1[C@H](OC(C)=O)C[C@]2(OC(C)=O)C[C@H]1OC2=O	.	i	.	.
Cc1cc(C)nc(N(C#N)Cc2ccc(Cl)cc2)n1	i	i	13.8%	26.1%[9.22 µM]
COc1cccc(C(=O)N2CCC(Oc3cccnc3)CC2)c1	.	i	.	.
COc1cccc(C(C)NC(=S)NCc2ccc(Cl)cc2)c1 (stereo not given)	i	i	-0.7%	9.6%
CC(C)(O)CCc1c(-c2ccc(O)cc2O)oc2c3c(cc(O)c2c1=O)OC(C)(C)C=C3	i	?	-1.6%	12.6µM*
O=C1C(SCCO)=C(SCCO)C(=O)c2ccccc21	i	i	-80.3%	22.4µM*
O=C(CN1CCCc2ccccc21)NCc1ccccc1F	.	i	.	.
COC(=O)[C@@]1(Cc2ccc(F)cc2)[C@H]2c3cc(C(=O)N(C)C)n(CCc4c[nH]c5ccc(O)cc45)c3C[C@H]2CN1C(=O)c1ccccc1	i	15.8µM*	-1.0%	28.0%
COc1ccc(NC(=O)/C(Cl)=C(/Cl)S(=O)(=O)Cc2ccccc2)cn1	i	i	-35.9%	3.16µM*
Cn1cccc1C(=O)N1CCN(S(=O)(=O)c2ccccc2F)CC1	.	i	.	.
O=C(Nc1nc2ncccn2c1-c1ccc(F)cc1)C1CC1	.	i	.	.
Cc1cccc(NC(=O)CO/N=C/c2ccc3c(c2)OCO3)c1	i	.	3.5%	0.2%
Cc1[nH]n(C(N)=S)c(=O)c1N=Nc1ccc(S(=O)(=O)N2CCCCCC2)cc1	i	i	1.9%	3.98µM*
CSc1nc(N)nc(-c2cccs2)c1C#N	i	i	8.1%	20µM*
NNc1nnc(-c2ccccc2)c(-c2ccccc2)n1	i	35.5µM*	3.3%	-15.7%
CC(C)CN1C(=O)[C@]2(CC(=O)N(C)C2c2ccccc2)c2cc(-n3cc(CCCC#N)nn3)ccc21 (stereo not given in full)	.	i	.	.
SMILES	Abeta rescue	FUS yeast rescue	aSyn yeast inh	TDP43 rescue
Cc1ccc(Cc2c(-c3cccc(Cl)c3)nc3ccc(Cl)cn23)cc1	i	i	24.0%	15.8µM*
Cc1cc2oc(C(=O)NCc3ccc4c(c3)OCO4)c(C)c2cc1C	i	i	2.5%	0.0%
CCCNC(=O)c1cc2c(c(-c3cccc(-c4ccccc4F)c3)n1)[C@@H](CCO)N(C(=O)CC1CC1)C2	i	?	0.0%	14.1µM*
C[C@@H]1C(c2ccccc2)=NN(c2ccc(Br)cc2)[C@H]1C(=O)N1CCOC1=O	i	i	20µM*	?
Clc1ccc2c(c1)c1cc(Cl)ccc1n2CN1CCOCC1	i	i	-24.8%	6.31µM*
COc1cc2ccccc2cc1C(=O)N1CCCC1	i	i	2.7%	9.7%
Cc1cccc(COCC(Cc2ccccc2)N2CCN(C(=O)c3cccc(Cl)c3)CCC2=O)c1 (stereo not given)	i	?	?	20.0%
COc1ccc(C(O)c2nc(-c3cccs3)cs2)cc1 (stereo not given)	i	i	17.6%	15.8µM*
COC(=O)[C@@]1(Cc2ccc(OC)cc2)[C@H]2c3cc(C(=O)N4CCCC4)n(Cc4ccc(S(C)(=O)=O)cc4)c3C[C@H]2CN1C(=O)c1ccccc1	i	25.1µM*	4.1%	10.9%
C1=Nc2ccccc2/C1=C/c1ccccc1	.	.	-1.2%	.
Oc1ccc(N2CCN(c3ncnc4sc(-c5ccccc5)cc34)CC2)cc1	i	?	?	11.2µM*
COc1cccc(C(c2sc3nc(-c4ccco4)nn3c2O)N2CCN(c3ccccc3F)CC2)c1 (stereo not given)	i	8.91µM*	.	11.2µM*
O=C(NCCc1ccc(F)cc1)c1ccc2c(c1)ncn2C1CCCCC1	.	i	.	.
CCCC1Cc2c(sc(N)c2C#N)CO1 (stereo not given)	i	i	4.8%	12.6µM*
Cc1cccc(CSCCNC(=O)COc2ccc(Cl)cc2)c1	i	i	9.1%	?
CC1Oc2ccccc2N(CC(=O)c2cccc(Cl)c2)C1=O (stereo not given)	i	i	15.3%	15.8µM*
CCOC(=O)[C@]12CCCC=C1N(CCC1=CCCCC1)C(=O)[C@H](CC(=O)NCCc1ccccc1OC)C2	i	i	5.6%	20µM*
CN(C)c1nc(F)c(F)c(S(=O)(=O)c2ccccc2)c1F	i	i	1.9%	14.1µM*
Cc1ccc(CSc2nnc(-c3n[nH]c4c3CCC4)n2N)cc1	.	i	.	.
COC(=O)[C@]12C[C@H](CC(=O)NCc3cccc4ccccc34)C(=O)N(Cc3ccc(Cl)cc3Cl)C1=C[C@H](COCc1ccccc1)O[C@@H]2C	.	i	.	.
Clc1cccc(N2CCN(c3ncnc4c3nc3n4CCCC3)CC2)c1	i	i	.	15.8µM*
COC(=O)c1ccc2[nH]c(C3(O)CCCCC3)c(C)c2c1	i	i	-12.0%	17.8µM*
COc1ccc(S(=O)(=O)N(CCc2ccccc2)CC(=O)NCc2ccccc2)cc1OC	i	i	.	0.8%
Cc1nn(CCC(=O)NNC(=O)Nc2ccc(F)cc2)c(C)c1[N+](=O)[O-]	.	i	.	.
O=C(c1ccco1)N1CCN(C(=O)c2cc(-c3ccccc3)nc3ccccc23)CC1	i	i	-1.9%	-2.7%
SMILES	Abeta rescue	FUS yeast rescue	aSyn yeast inh	TDP43 rescue
O=C(O/N=C1\CCCc2ccccc21)c1cccs1	i	i	-12.6%	8.91µM*
COc1ccc(-c2cc(-c3cc(OC)ccc3O)[nH]n2)cc1	i	i	5.8%	25.1µM*
CC(C)CC(=O)NC(=S)NNC(=O)c1ccc([N+](=O)[O-])cc1	?	i	?	17.8µM*
Cc1[nH]c2ccccc2c1C(=O)CCl	i	i	1.7%	15.8µM*
CC(C)CN1CN2Cc3ccccc3C2CS1(=O)=O (stereo not given)	.	i	.	.
C/C(=N\Nc1cc(C)nc(-c2ccccc2O)n1)c1ccccc1O	i	i	-9.0%	11.2µM*
COc1ccc(C(O)c2nc(-c3ccccc3)cs2)cc1 (stereo not given)	?	i	20.3%	35.5µM*
COCCCNC(=O)C1CCN(S(=O)(=O)c2ccc3[nH]c(=O)oc3c2)CC1	.	i	.	.
